Reference: PubChem BioAssay (Tox21)
Values joined by “and” are separate entries in the source; they are usually repeats but may differ in a detail not shown here. Equal values may be shown once. Results filed as inconclusive are left out. Where a call stands in place of a potency, no number is given. Some compounds were tested as several samples or in several runs, with calls that do not always agree. Active and inactive are the calls of the source. Calls come from the whole dose curve; as a rule, active = well fitted curve in the direction sought with a large enough effect in the repeat runs; inconclusive = weak or mixed curves; inactive = no such curve, though single readings can be large; an effect the other way counts as inactive or inconclusive.

Tests used:
[1] = A CellTox Green Cytotoxicity Assay to monitor cytotoxicity in HEK293 cells - 40 hour (AID 1224871); note: nearly all actives have a fitted effect of over 45% in size
Method in brief: (§1)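 Each value comes from one timepoint of a single continuous run in which HEK293 cells with CellTox Green were exposed to compound for up to 40 h at 37 C, dye fluorescence rising with cell death.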

[2] = qHTS RealTime-Glo MT Cell Viability Assay in HEK293 cells - 16 hour (AID 1224872); note: top concentration of the series differs between compounds; nearly all actives have a fitted effect of over 50% in size
Method in brief: (§2)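 Assay medium contained NanoLuc luciferase plus cell-permeant prosubstrate, added with HEK293 cells at 600 cells/well. After 5 h at 37 C/5% CO2 compounds were added; plates stayed at 37 C for 40 h with serial luminescence reads.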

[3] = qHTS RealTime-Glo MT Cell Viability Assay in HepG2 cells - 8 hour (AID 1224873); note: nearly all actives have a fitted effect of over 55% in size
Method in brief: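 HepG2 cells mixed with RealTime-Glo MT reagents (NanoLuc plus cell-permeant prosubstrate) were seeded at 600 cells/well, incubated 5 h at 37 C/5% CO2, then pinned with compounds in DMSO; nonlytic luminescence tracked viability during 40 h treatment.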

[4] = qHTS RealTime-Glo MT Cell Viability Assay in HEK293 cells - 40 hour (AID 1224874); conditions: RealTime-Glo luminescence; max response: stronger effect = lower value; note: nearly all actives have a fitted effect of over 50% in size
Method in brief: (§3)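 qHTS format; HEK293 cells with NanoLuc/prosubstrate reagent, 37 C/5% CO2 for 5 h pre-dosing; compounds 23 nL in DMSO; luminescence at each time point reflects viable cells.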

[5] = A CellTox Green Cytotoxicity Assay to monitor cytotoxicity in HEK293 cells - 24 hour (AID 1224875); note: series mostly up to about 77 µM; nearly all actives have a fitted effect of over 45% in size
Method in brief: as §1

[6] = A CellTox Green Cytotoxicity Assay to monitor cytotoxicity in HepG2 cells - 16 hour (AID 1224876); note: nearly all actives have a fitted effect of over 45% in size
Method in brief: (§4)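 Continuous culture of HepG2 cells with a membrane-impermeant DNA dye; rising fluorescence marks dead cells. Compound exposure lasted up to 40 h at 37 C, with reads every 8 h from 0 h.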

[7] = A CellTox Green Cytotoxicity Assay to monitor cytotoxicity in HepG2 cells - 24 hour (AID 1224878); note: nearly all actives have a fitted effect of over 45% in size
Method in brief: as §4

[8] = A CellTox Green Cytotoxicity Assay to monitor cytotoxicity in HepG2 cells - 40 hour (AID 1224879); note: nearly all actives have a fitted effect of over 40% in size
Method in brief: as §4

[9] = qHTS RealTime-Glo MT Cell Viability Assay in HEK293 cells - 0 hour (AID 1224880)
Method in brief: as §3

[10] = A CellTox Green Cytotoxicity Assay to monitor cytotoxicity in HEK293 cells - 32 hour (AID 1224881); note: nearly all actives have a fitted effect of over 40% in size
Method in brief: as §1

[11] = A CellTox Green Cytotoxicity Assay to monitor cytotoxicity in HepG2 cells - 0 hour (AID 1224882); note: nearly all actives have a fitted effect of over 35% in size; note: potency is the fitted concentration of half-maximal effect
Method in brief: as §4

[12] = A CellTox Green Cytotoxicity Assay to monitor cytotoxicity in HepG2 cells - 32 hour (AID 1224883); note: nearly all actives have a fitted effect of over 50% in size
Method in brief: as §4

[13] = A CellTox Green Cytotoxicity Assay to monitor cytotoxicity in HEK293 cells - 8 hour (AID 1224884); note: nearly all actives have a fitted effect of over 35% in size
Method in brief: as §1

[14] = qHTS RealTime-Glo MT Cell Viability Assay in HepG2 cells - 16 hour (AID 1224885); note: nearly all actives have a fitted effect of over 50% in size
Method in brief: (§5)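 qHTS, HepG2, 600 cells/well, RealTime-Glo (NanoLuc + prosubstrate) added with cells; 5 h preincubation; DMSO compound addition; 37 C; luminescence at 0/8/16/24/32/40 h.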

[15] = qHTS RealTime-Glo MT Cell Viability Assay in HEK293 cells - 24 hour (AID 1224886)
Method in brief: as §2

[16] = qHTS RealTime-Glo MT Cell Viability Assay in HEK293 cells - 8 hour (AID 1224887)
Method in brief: as §3

[17] = A CellTox Green Cytotoxicity Assay to monitor cytotoxicity in HEK293 cells - 16 hour (AID 1224888); note: nearly all actives have a fitted effect of over 35% in size
Method in brief: as §1

[18] = qHTS RealTime-Glo MT Cell Viability Assay in HepG2 cells - 0 hour (AID 1224889); note: nearly all actives have a fitted effect of over 50% in size
Method in brief: as §5

[19] = A CellTox Green Cytotoxicity Assay to monitor cytotoxicity in HepG2 cells - 8 hour (AID 1224890); note: nearly all actives have a fitted effect of over 45% in size
Method in brief: as §4

[20] = qHTS RealTime-Glo MT Cell Viability Assay in HepG2 cells - 32 hour (AID 1224877); note: nearly all actives have a fitted effect of over 55% in size
Method in brief: as §5

Row | SMILES | Potency [1] | Potency [2] | outcome [3] | max response [4] | Potency [5] | Potency [6] | Potency [7] | Potency [8] | Potency [9] | Potency [10] | Potency [11] | Potency [12] | Potency [13] | Potency [14] | Potency [15] | Potency [16] | Potency [17] | Potency [18] | Potency [19] | outcome [20]
1 | Nc1cccc(N)c1 | inactive | inactive | inactive | 6.95% (inactive) and 5.34% (inactive) and 0.651% (inactive) | inactive | inactive | inactive | inactive | inactive | inactive | inactive | inactive | inactive | inactive | inactive | inactive | inactive | inactive | inactive | 
2 | Cc1cccc(Nc2cc(Cl)nc(SCC(=O)O)n2)c1C | inactive | inactive | inactive | -8.11% (inactive) and -6.81% (inactive) and -0.208% (inactive) | inactive | inactive |  | inactive | inactive | inactive | inactive | inactive | inactive | inactive | inactive | inactive |  | inactive | inactive | inactive
3 | C/C=C/c1ccc(O)c(OC)c1 | inactive | inactive | inactive | -5.09% (inactive) and 1.37% (inactive) and 1.68% (inactive) | inactive | inactive | inactive | inactive | inactive | inactive | inactive | inactive | inactive | inactive | inactive | inactive | inactive | inactive | inactive | 
4 | COC(=O)c1ccc(C=O)cc1 | inactive | inactive | inactive | -13.1% (inactive) and 1.66% (inactive) | inactive | inactive | inactive | inactive | inactive | inactive | inactive | inactive | inactive | inactive | inactive | inactive |  | inactive | inactive | 
5 | CCN1CCCC1=O | inactive | inactive | inactive | 0.414% (inactive) and 1.37% (inactive) | inactive | inactive |  | inactive | inactive | inactive | inactive | inactive | inactive | inactive | inactive | inactive | inactive | inactive | inactive | inactive
6 | CCCCCCCC(=O)OCC(O)CO (stereo not given) | inactive | inactive | inactive | 11.2% (inactive) and -0.735% (inactive) | inactive | inactive |  | inactive | inactive | inactive | inactive and 26.8 µM (active) | inactive | inactive | inactive | inactive | inactive | inactive | inactive | inactive | inactive
7 | C=CCOC(=O)CC(C)C | inactive | inactive | inactive | 4.01% (inactive) and 4.38% (inactive) | inactive | inactive |  | inactive | inactive | inactive | inactive | inactive | inactive | inactive | inactive | inactive | inactive | inactive | inactive | inactive
8 | Cc1c(N(C)C)c(=O)n(-c2ccccc2)n1C | inactive | inactive | inactive | 8.84% (inactive) and 0.672% (inactive) and 6.67% (inactive) | inactive | inactive |  | inactive | inactive | inactive | inactive | inactive | inactive | inactive | inactive | inactive |  | inactive | inactive | inactive
9 | CC(C)(C)NCC(O)c1ccc(O)c(CO)c1 (stereo not given) | inactive | inactive | inactive | 9.56% (inactive) and 4.37% (inactive) | inactive | inactive |  |  | inactive | inactive | inactive | inactive | inactive | inactive | inactive | inactive | inactive | inactive | inactive | inactive
10 | C=C(C)C(N)=O | inactive | inactive | inactive | 4.84% (inactive) and 13.1% (inactive) | inactive | inactive | inactive | inactive | inactive | inactive | inactive | inactive | inactive | inactive | inactive | inactive |  | inactive | inactive | 
